# The campaign covered roughly 1,100 compounds. About 760 (69%) were called active. No rule for the calls is given here. The set was probably picked from earlier hits. The list shows a part of the results.
# Assay: M. tuberculosis growth inhibition, HTS (AID 1259417);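 also: bacteria grown with compound for 5 days at 37 °C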
# Conditions: stronger effect = higher value, concentration not given here
# [1] = M. tuberculosis DsRed fluorescence growth inhibition
# [2] = M. tuberculosis growth inhibition
SMILES,inhibition [1],inhibition [2] [%]
Cc1ccc(-c2nnc(NC(=O)c3ccc(Cl)s3)o2)c(C)c1,86.1% (active),75.4
Cc1ccc2nc(N(CCCn3ccnc3)C(=O)c3ccco3)sc2c1,96.9% (active),98.4
CNC(=O)c1c(NC(=O)c2cccc(C)c2)sc2c1CCC2,9.53% (inactive),-24.5
O=C1C(Cl)=C(Nc2ccccc2O)C(=O)N1c1ccc(Cl)c(Cl)c1,95.4% (active),94.6
Clc1ccc(OCCCn2ccnc2)cc1Cl,98.6% (active),99.3
CCc1ccc(Oc2nc([N+](=O)[O-])nn2C)cc1,98% (active),95.4
CCOC(=O)CSc1ncnc2c1cnn2-c1ccc(C)cc1C,39.4% (active),77.1
CCOC(=O)c1c(C)n(C)c2ccc(OC(C)C(=O)OC)cc12 (stereo unspecified),3.6% (inactive),19.3
Oc1ccc(Br)cc1C1=NNC(c2ccc(F)cc2)C1 (stereo unspecified),99.5% (active),100
COc1ccc2[nH]cc(CCNC(=S)Nc3ccc(Nc4ccccc4)cc3)c2c1,-2.93% (inactive),-13.6
CCOC(=O)COc1ccc(S(=O)(=O)N2CCC(C)CC2)cc1,72.7% (active),91.2
COc1ccccc1-c1coc2cc(OCC(=O)OCc3ccccc3)ccc2c1=O,36.9% (active),64.7
COc1ccc(Cl)c2sc(N(CCCn3ccnc3)C(=O)c3cccs3)nc12,59.9% (active),61.3
CC1CCN(C(=O)COC(=O)c2cc3ccccc3cc2O)CC1,75.2% (active),96
COc1ccc(Nc2cc(C)nc3c2ccc2ccccc23)cc1,18.8% (inactive),19.5
CCOC(=O)COc1ccc2c(=O)c(-c3ccc(OC)c(OC)c3)c(C(=O)OCC)oc2c1,34.4% (active),64.4
O=c1cc(Cc2ccccc2)nc2c(-c3ccccc3)c[nH]n12,93% (active),96.9
Brc1ccc(-c2nn(-c3ccccc3)cc2CNCc2ccccc2)cc1,23.1% (active),39.4
O=[N+]([O-])c1ccc(N2CCN(CCO)CC2)cc1NCCOc1cccc2ccccc12,10.3% (inactive),-3.69
NNC(=O)c1ccc(-c2ccccc2Cl)o1,-6.57% (inactive),6.08
c1ccc2sc(NC3=NCN(Cc4ccc5c(c4)OCO5)CN3)nc2c1,17.9% (active),69.1
CCOC(=O)CSc1nc2c(c(-c3ccc(C)o3)c1C#N)CCCC2,21.7% (inactive),28.1
CCc1ccccc1-n1c(=O)oc2ccc(Cl)cc2c1=O,101% (active),100
O=C(c1ccc(Cl)cc1)c1ccc(OCC(O)CN2CCN(Cc3ccccc3)CC2)cc1 (stereo unspecified),8.82% (inactive),-14
O=C(CC12CC3CC(CC(C3)C1)C2)Nc1ccc(N2CCOCC2)c(Cl)c1,33.8% (active),-14.8
O=C(C1CCN(c2nnc(-n3cccc3)s2)CC1)N1CCN(c2cccc(C(F)(F)F)c2)CC1,68.1% (active),27.8
Cc1ccc(-c2nnc(NC(=O)C3CC3)o2)c(C)c1,49.6% (active),76.4
COc1cc(OC)c(-c2nn3c(C4CCCCC4)nnc3s2)cc1OC,3% (inactive),4.48

# — PubChem BioAssay AID1259417 (TB Discovery Research, Infectious Disease Research Institute, 2018)
